# APE1 inh: qHTS Assay for Inhibitors of the Human Apurinic/apyrimidinic Endonuclease 1 (APE1); DNA repair nuclease/redox regulator APEX1 (Homo sapiens), P27695; recombinant APE1, TAMRA/BHQ-2 abasic DNA cleavage fluorescence; Potency, µM (doses to about 65.8 µM), for inactives: at the top dose activity change, negative = inhibition, most hits filed as inhibitors; hit rate 0.35% among 350,000; AID 2517, 2012;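 note: plate controls were vehicle for no effect and reference inhibitor for full effect; nearly all actives have a fitted effect of over 55% in size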
# Target sequence (P27695 whole entry, looked up): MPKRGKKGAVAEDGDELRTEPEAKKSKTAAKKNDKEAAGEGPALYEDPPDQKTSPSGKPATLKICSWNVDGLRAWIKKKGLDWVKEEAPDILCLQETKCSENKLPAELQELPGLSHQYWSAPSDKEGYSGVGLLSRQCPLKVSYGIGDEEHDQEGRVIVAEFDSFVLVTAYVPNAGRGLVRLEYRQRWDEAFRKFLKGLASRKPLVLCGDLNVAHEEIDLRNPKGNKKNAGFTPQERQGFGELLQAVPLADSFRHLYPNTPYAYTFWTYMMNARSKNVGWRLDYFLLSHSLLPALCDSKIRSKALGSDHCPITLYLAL
#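 Compound pre-exposure to 0.75 nM APE1, 15 min at ambient temperature. Reaction initiated with 50 nM TAMRA/BHQ-2 THF substrate, read immediately in kinetic mode, 525 nm excitation, 598 nm emission.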
# L3MBTL1 inh: qHTS Assay for the Inhibitors of L3MBTL1. Lethal(3)malignant brain tumor-like protein 1 (Homo sapiens), Q9Y468. AlphaScreen L3MBTL1–H3K9me1 peptide binding. Potency, µM (titrated, usually from 57.1 µM), inactives show at the top dose activity, negative = inhibition, actives largely listed as inhibitors. hit rate 0.66% among 230,000. AID 485360, 2010; note: nearly all actives have a fitted effect of over 60% in size
#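 First, the protein-peptide complex forms for 30 min at room temperature (L3MBTL1 50 nM, biotinylated H3K9me1 peptide 75 nM). Next, compounds are pin-transferred and incubated 30 min. Finally, AlphaScreen beads are added and read after 30 min.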
# JMJD2E inh: qHTS Assay for Inhibitors of Human Jumonji Domain Containing 2E (JMJD2E); hit rate 1.6% among 230,000; JMJD2E catalytic domain, FDH-coupled NADH fluorescence (FDH is formaldehyde dehydrogenase); AID 2147, 2009; Lysine-specific demethylase 4E (Homo sapiens), B2RXH2; Potency, µM (series often up to 57.1 µM), inactives show top-dose activity change, negative = inhibition, most hits filed as inhibitors; active = well fitted inhibition curve with a large enough effect, not every such curve was filed as active; inconclusive = small, poorly fitted or top-dose-only effect, or another doubt; inactive = no such curve, though single readings can be large or run the other way;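 note: 0% = wells with enzyme and -100% = buffer wells without enzyme; nearly all actives have a fitted effect of over 50% in size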
# Target sequence (B2RXH2 1-337 limits assumed): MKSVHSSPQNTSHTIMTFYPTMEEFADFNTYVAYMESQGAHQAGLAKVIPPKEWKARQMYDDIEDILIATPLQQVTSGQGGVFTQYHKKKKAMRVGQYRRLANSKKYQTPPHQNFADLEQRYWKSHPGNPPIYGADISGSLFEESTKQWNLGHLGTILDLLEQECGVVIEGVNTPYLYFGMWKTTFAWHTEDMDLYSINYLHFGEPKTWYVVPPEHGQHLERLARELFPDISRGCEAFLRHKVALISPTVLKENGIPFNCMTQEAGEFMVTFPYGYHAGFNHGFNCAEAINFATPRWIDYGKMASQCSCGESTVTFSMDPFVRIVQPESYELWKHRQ
# TDP1 inh: qHTS Assay for Inhibitors of Tyrosyl-DNA Phosphodiesterase (TDP1) | Tyrosyl-DNA phosphodiesterase 1 (Homo sapiens), Q9NUW8 | recombinant TDP1, AlphaScreen DNA substrate cleavage | Potency, µM (series often up to 130 µM), for the others: at the highest dose activity change, negative = inhibition, actives largely listed as inhibitors | hit rate 0.28% among 350,000; note: nearly all actives have a fitted effect of over 40% in size
#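 E. coli-derived human Tdp1, 1 nM final. Cpd preinc 15 min RT; substrate 15 nM final, 5 min RT; AS bead mix 10 ug/ml final, 10 min RT. Signal loss = tyrosine-FITC cleavage. No-enzyme wells = max signal.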
# BLM inh: qHTS Assay for Inhibitors of Bloom's syndrome helicase (BLM). hit rate 0.2% among 350,000. RecQ-like DNA helicase BLM (Homo sapiens), P54132. Potency, µM (top dose mostly 56.1 µM), without a hit: at the highest dose activity change, negative = inhibition, most hits filed as inhibitors. recombinant BLM DNA unwinding, fluorescence dequenching;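 note: plate controls were vehicle for no effect and no enzyme for full effect; nearly all actives have a fitted effect of over 35% in size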
# RECQ1 inh-1: qHTS Assay for Inhibitors of RecQ-Like Dna Helicase 1 (RECQ1) | RECQ1 DNA unwinding, red fluorescence kinetic read | hit rate 0.54% among 240,000 | ATP-dependent DNA helicase Q1 (Homo sapiens), P46063 | Potency, µM (highest dose often 57.3 µM), without a hit: top-dose activity, negative = inhibition, most hits filed as inhibitors;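 note: plate controls were vehicle for no effect and no enzyme for full effect; nearly all actives have a fitted effect of over 30% in size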
#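 RECQ1T1 50 nM; forked duplex (20 bp + 30-nt ss tails) 200 nM, ATP 2 mM final; pH 8.0, 2 mM MgCl2, 2.5 ug/ml poly(dI-dC); 15 min compound preincubation; discontinuous kinetic read over 2 h at RT.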
# RECQ1 inh conf: Confirmation qHTS Assay for Inhibitors of RecQ-Like Dna Helicase 1 (RECQ1) | shares compounds with RECQ1 inh-1 | RECQ1 helicase DNA unwinding, fluorescence | Potency, µM (top dose mostly 229 µM), for inactives: top-dose activity change, negative = inhibition, actives largely listed as inhibitors | hit rate 28% among 610 | AID 2708, 2010; note: nearly all actives have a fitted effect of over 45% in size
# ADP FP counter: Counterscreen for RECQ1 Inhibitors: ADP Fluorescence Polarization Displacement Assay; shares compounds with RECQ1 inh-1; ADP fluorescence polarization displacement counterscreen; Potency, µM (highest dose often 228 µM), inactives show at the highest dose activity change, negative = inhibition, most hits filed as inhibitors; hit rate 27% among 530; AID 2711, 2010; note: nearly all actives have a fitted effect of over 45% in size
# RECQ1 inh-2: Confirmation qHTS Assay for Inhibitors of RecQ-Like Dna Helicase 1 (RECQ1) - Round 2 Cherry Picks; shares compounds with RECQ1 inh-1; recombinant RECQ1 DNA unwinding, red fluorescence; Potency, µM (titrated, usually from 119 µM), for the others: at the top dose activity, negative = inhibition, actives largely listed as inhibitors; hit rate 15% among 1,100; AID 504841, 2011; note: nearly all actives have a fitted effect of over 50% in size
# Numbers without * were called inactive; i = inactive; u = inconclusive; x = not tested or not shown; ! = repeats disagree; [ ] = another dose, or the depositor's remark. Many of the other results were omitted from the sample, so hits are more common in it than they were. Unless noted, calls come from the whole dose curve; as a rule, active = well fitted curve in the direction sought with a large enough effect; inconclusive = small, poorly fitted or top-dose-only effect, or another doubt; inactive = no such curve, though single readings can be large; an effect the other way counts as inactive or inconclusive. Unless noted, % is set by controls: 0 for no effect and ±100 for the full control effect; potency is the fitted concentration of half-maximal effect.
SMILES,APE1 inh,L3MBTL1 inh,JMJD2E inh,TDP1 inh,BLM inh,RECQ1 inh-1,RECQ1 inh-2,others
CN(C)c1nc(-c2ccoc2)nc2ccccc12,1%,x,-21%,x,6%,-10%,x,
N#Cc1ccc2c(c1)C[C@]1(c3ccsc3)Oc3c(c(=O)oc4ccccc34)C2O1,-1%[12.4 µM],x,x,x,-16%[12.4 µM],x,x,
O=C(c1ccco1)N(CCC(c1ccccc1)c1ccco1)Cc1ccccc1 (stereo not given),u,u,-8%,1%,-25%,11µM*,45µM*,RECQ1 inh conf=u;ADP FP counter=20%[91.9 µM]
Cc1[nH]c(=O)c(C(=O)/C=C/c2ccccc2F)c2c1CCCC2,13%,-3%,-8%,2%,-7%,32µM*,u,
O=C(c1ccc2c(c1)N(Cc1ccc(Cl)cc1)C(=O)c1ccccc1S2(=O)=O)N1CCCC1,x,x,x,2%,-8%,x,x,
O=C(O)CSc1nnc(Cn2c(=O)sc3ccccc32)n1-c1cccc(Cl)c1,-3%,-5%,3%,2%,1%,8%,x,RECQ1 inh conf=2%;ADP FP counter=-3%
N=C1/C(=C/c2coc3ccccc3c2=O)C(=O)N=C2SC(c3ccco3)=NN12,11%,u,u,x,u,28µM*,50µM*,
CC(C)[C@H](NC(=O)C1CCC(CNC(=O)[C@@H]2CCCN2C(=O)OC(C)(C)C)CC1)C(=O)O (stereo not given in full),-3%,x,x,x,4%,x,x,
COc1ccc(C2c3c(n(Cc4ccccc4)cnc3=N)Oc3ccc4ccccc4c32)cc1OC (stereo not given),x,x,x,5%,x,x,x,
COc1ccc2c(c1)CCc1c(C(=O)N(C)c3ccccc3)noc1-2,-2%,x,-5%,-3%,-3%,4.5µM*,-12%,RECQ1 inh conf=6%[114 µM];ADP FP counter=u
CCN1C/C(=C/c2sccc2C)c2nc3ccccc3c(C(=O)O)c2C1,8%,x,-5%,2%,-8%,i,x,
CC(=O)NC(c1cccs1)c1cc(F)c2cccnc2c1O (stereo not given),-8%,u,x,1%,x,x,x,
Oc1ccc(Cl)c2cccnc12,-2%,x,u,11%,3%,-9%,x,
O=C(Cn1nc(C(=O)O)c2ccccc2c1=O)Nc1ccc2c(c1)C(=O)c1ccccc1C2=O,-3%,5%,-5%,8%,-8%,i,x,RECQ1 inh conf=u;ADP FP counter=112µM*
CC(C)=C(C#N)c1nc2ccccc2s1,-4%,7%,0%,3%,-2%,10µM*,-10%,
CCCCC(=O)NC(c1ccccc1OC)c1ccc2cccnc2c1O (stereo not given),3%,x,u,8%,-3%,-15%,x,
N#CC1=C(SCC(=O)c2cc3ccccc3oc2=O)NC(=O)C(C#N)C12CCCC2 (stereo not given),u,u,u,3%,-16%,u,-8%,
Cc1ccc(C)c(-n2c(SCC(=O)NC(C(=O)O)C(C)C)nnc2-c2cccc(Cl)c2)c1 (stereo not given),-2%,1%,5%,8%,-1%,0%,x,RECQ1 inh conf=13%;ADP FP counter=10%
CC(C)OC(=O)CC(=O)c1sc2nc3c(cc2c1N)CN(C)CC3,7%,u,u,x,-23%,13µM*,-7%,
Cc1cccc(-c2ccc3ncnc(NCc4cccc(F)c4)c3c2)c1,-15%,-9%,x,x,x,x,x,
O=C1NN(c2cccc(Br)c2)C(=O)/C1=C/c1ccc(-c2cc([N+](=O)[O-])ccc2O)o1,2%,x,5%,x,-17%,20µM*,x,RECQ1 inh conf=63µM*
C/C(=N\NC(=O)CSCc1ccc([N+](=O)[O-])cc1)c1ccccc1,-5%,x,10%,7%,-11%,-8%,x,
Cc1ccc(Cn2c(CCNC(=O)C(C)C)nc3ccccc32)cc1,x,x,x,5%,0%,x,x,
CC(=O)c1ccc(N2CCN(S(=O)(=O)c3ccc(-c4coc(C)n4)cc3)CC2)cc1,x,x,x,9%,-11%,x,x,
O=[N+]([O-])c1cc(S(=O)(=O)C(F)(F)F)ccc1N1CCN(c2ccccc2)CC1,11%,u,-1%,5%,-4%,u,-4%,
SMILES,APE1 inh,L3MBTL1 inh,JMJD2E inh,TDP1 inh,BLM inh,RECQ1 inh-1,RECQ1 inh-2,others
COC(=O)CCCC(=O)OC,37%,-2%,x,0%,x,2%,x,
Cc1ccc(C)c(CN2C(=O)c3ccccc3Sc3ccc(C(=O)NC4CCCC4)cc32)c1,x,x,x,5%,0%,x,x,
Cc1ccccc1CCNC(=O)c1cc2cc(S(=O)(=O)N3CCCCC3)ccc2n1C,x,x,x,5%,-5%,x,x,
COc1cccc(C2=Nn3c(nnc3-c3ccccc3C)SC2)c1,12%,x,x,21%,-9%,i,x,
Cc1ccc(NC(=O)CN2C(=O)S/C(=C\c3ccc(C(=O)O)cc3)C2=O)cc1,u,2%,x,x,-9%,x,x,
O=C(NN1C(=O)/C(=C/C=C/c2ccco2)SC1=S)c1ccccc1O,2µM*,1.3µM*,13µM*,x,u,2.5µM*,x,RECQ1 inh conf=13µM*;ADP FP counter=14µM*
COC(=O)CC#N,-4%,8%,x,1%,x,3%,x,

# Screening results: PubChem BioAssay, National Center for Advancing Translational Sciences (NCATS)
